# Source: PubChem (National Center for Advancing Translational Sciences (NCATS))
# HT1080 IDH1KD tx = qHTS for induction of synthetic lethality in tumor cells producing 2HG: qHTS for the HT-1080-IDH1KD cell line; Potency, µM (doses to about 46.1 µM), without a hit: at the top dose activity, negative = toxicity, most hits filed as cytotoxic; 360,000 compounds, 2% hits; HT-1080 IDH1 knockdown viability, ATP luminescence, 48 h;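 also: potency is read from the fitted curve at half-maximal effect; 0% = DMSO wells and -100% = cell-free medium wells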
#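 Cytotoxicity counter-line: IDH1KD HT-1080, 48 h, CellTiter-Glo. Curves classed by r2, magnitude and activity.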
# TDP1 cell CPT = qHTS for Inhibitors of human tyrosyl-DNA phosphodiesterase 1 (TDP1): qHTS in cells in presence of CPT | chicken DT40 Tdp1-/-;hTDP1 cells + 20 nM CPT, ATP luminescence, 48 h | Potency, µM (highest dose often 46.2 µM), inactives show top-dose activity change, negative = growth inhibition, hits mostly inhibitors | 420,000 compounds, 12% hits | AID 686979, 2013; also: potency is read from the fitted curve at half-maximal effect; nearly all actives have a fitted effect of over 55% in size
#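 Cell growth measured by CellTiter-Glo luminescence after a minimum 48 h, 37 C compound exposure with 20 nM CPT in Tdp1-knockout DT40 cells stably expressing hTDP1, seeded 400/well; qHTS titration format.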
# HT1080-NT tox = qHTS for induction of synthetic lethality in tumor cells producing 2HG: qHTS for the HT-1080-NT fibrosarcoma cell line | HT-1080-NT fibrosarcoma viability, CellTiter-Glo ATP luminescence, 48 h | Potency, µM (doses to about 46.1 µM), without a hit: at the highest dose activity, negative = less viability, most hits filed as cytotoxic | 360,000 compounds, 1.6% hits;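 also: NT is the 2HG producing partner of a matched IDH1 knockdown line; potency is read from the fitted curve at half-maximal effect; 0% = DMSO-treated cells and -100% = media-only wells without cells; nearly all actives have a fitted effect of over 55% in size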
#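 Read-out is CellTiter-Glo luminescence after 10 minutes at room temperature, following 48 hours' compound treatment of HT-1080-NT cells (750 cells/well, RPMI, 5% FBS, 37 degrees C).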
# IL-1B inflam inh = qHTS for Inhibitors of Inflammasome Signaling: IL-1-beta AlphaLISA Primary Screen; THP-1 LPS/ATP IL-1B secretion, AlphaLISA, 16 h; active compounds read low; 360,000 compounds, 4.7% hits; activity change, % at 57.5 µM; in the data active = activity change below about -50%; inconclusive = mostly about -30% to -49%
#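 Secreted IL-1B measured by AlphaLISA bead assay after 16 h compound exposure of THP-1 cells; compounds (final up to 57.5 uM) added 1 h before LPS (250 ng/mL) and ATP (1.25 mM) stimulation; lower signal means less secretion.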
# TDP1 cell noCPT = qHTS for Inhibitors of human tyrosyl-DNA phosphodiesterase 1 (TDP1): qHTS in cells in absence of CPT. Potency, µM (highest dose often 46.2 µM), without a hit: at the top dose activity change, negative = growth inhibition, actives largely listed as inhibitors. DT40 Tdp1-/- hTDP1 cells, no CPT, ATP luminescence, 48 h. 420,000 compounds, 15% hits; also: potency is read from the fitted curve at half-maximal effect; nearly all actives have a fitted effect of over 55% in size
#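 Readout: luminescence from CellTiter-Glo after 30 min in the dark at RT. Cells: DT40 Tdp1-/- with stable hTDP1, 400/well. Exposure: compounds alone, ≥48 hr, 37 °C.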
# Numbers without * were called inactive; u = inconclusive; x = not tested or not shown; [ ] = dose if it differs, or a comment. Most compounds without a hit are left out; they make up all but 19% or so of the library. Unless noted, calls follow the shape of the dose curve; as a rule, active = well fitted curve in the direction sought with a large enough effect; inconclusive = small, poorly fitted or top-dose-only effect, or another doubt; inactive = no such curve, though single readings can be large; an effect the other way counts as inactive or inconclusive. Unless noted, % is scaled to controls: 0 for no effect and ±100 for the full control effect.
SMILES,HT1080 IDH1KD tx,TDP1 cell CPT,HT1080-NT tox,IL-1B inflam inh,TDP1 cell noCPT
COCCNC(=O)c1cc(-c2ccccc2)nn1CC1CC(c2cccnc2)=NO1 (centres undefined),1%,-2%,-24%,11,-14%
COc1cc(OC)cc(C(=O)NC(=S)NCc2ccco2)c1,u,u,18µM*,-6,u
CC(C)(C)OC(=O)N1CCc2onc(-c3ccc(Br)cc3)c2C1=O,-5%,-30%,0%,36,u
C=CCN(c1ccccc1OC)S(=O)(=O)c1cccc(C(=O)NC2=NCCS2)c1,2%,u,2%,-11,23µM*
Clc1ccc(-c2nc3ccc(Br)cn3c2Cc2ccccc2)cc1,2%,23µM*,8%,18,21µM*
COc1ccc(CNc2ncnc3ccc(-c4c(C)noc4C)cc23)c(OC)c1,x,-7%,x,x,u
CCOC(=O)c1c(C)oc2nc(C)nc(NCC3CCN(Cc4cccc(C)c4)CC3)c12,x,3%,x,x,-11%
COc1ccccc1CC(=O)N1CCN(c2cccc(C(F)(F)F)c2)CC1,-16%,23µM*,u,-5,13µM*
CCc1ccc(NC(=S)Nc2cccc3cnccc23)cc1,-3%,u,-5%,17,15µM*
COc1cc(OC)c(OC)cc1CN1CCOc2ccc(CN3CCN(C(C)=O)CC3)cc2C1,x,-7%[9.04 µM],x,x,21µM*
Cc1cnc(SCc2ccccn2)nc1C1CCCN(C(=O)c2ccc3c(c2)OCCO3)C1 (centres undefined),x,17%[9.04 µM],x,x,-7%
Cc1oc2ncnc(N3CCCCC3)c2c1C(=O)NCC1CCN(Cc2ccc(F)cc2)CC1,x,-26%,x,x,-23%
CCc1nc2ccc(C(=O)Nc3ccc(OC)c(OC)c3)cn2c1N(CC)Cc1cccc(Br)c1,16µM*,23µM*,u,-57*,23µM*
CCOc1ccccc1C1NC(=O)NC(C)=C1C(=O)OC1CCCC1C (centres undefined),-8%,-26%,0%,-3,u
COc1cccc(CN(C)C(=O)CSCC(=O)Nc2cccc(C)c2)c1OC,-1%,u,1%,15,-28%
CC(=O)c1sc(NC(=O)CCS(=O)(=O)c2ccc(C)cc2)nc1C,8%,9.2µM*,5%,-107*,18µM*
CNc1nc2cc([N+](=O)[O-])c([N+](=O)[O-])cc2nc1NC,3.3µM*,2.3µM*,3.3µM*,0,3.3µM*
O=C1NC[C@@H](CCCCN2C[C@H](Cc3ccccc3)N(CCc3ccc(O)cc3)C(=O)C2=O)N(CCc2ccccc2)C1=O,18%,-4%,9%,0,0%
CCOC(=O)C(NC(=O)CC(C)C)(Nc1sc(C)c(CC)c1C#N)C(F)(F)F (centres undefined),0%,u,5%,22,u
COc1cc(C(=O)N2CCC(C(=O)Nc3cccc(C(C)=O)c3)CC2)cc(OC)c1OC,0%,u,1%,-6,u
C=CC[C@@H](CC(=O)N[C@@H](CO)Cc1ccccc1)C(=O)N[C@H](COC(=O)[C@@H](CC=C)Cc1ccc(F)cc1)Cc1c[nH]c2ccccc12,-3%,u,0%,-13,u
Cc1cccc(NC2=C(NC(=O)c3ccccc3)C(=O)c3ccccc3C2=O)c1,u,10µM*,u,-74*,12µM*
CCOC(=O)C(C)On1c(-c2ccccc2)nc2ccc([N+](=O)[O-])cc21 (centres undefined),-4%,u,-2%,-15,18µM*
Cc1ccccc1C1CCCN(Cc2nc(CC3CC3)no2)C1 (centres undefined),13%,-26%,3%,-6,-26%
O=c1c2ccc([N+](=O)[O-])cc2ncn1Cc1ccccc1C(F)(F)F,2%,-25%,-1%,11,u
SMILES,HT1080 IDH1KD tx,TDP1 cell CPT,HT1080-NT tox,IL-1B inflam inh,TDP1 cell noCPT
CC(C(=O)NCc1ccccc1)n1cc([N+](=O)[O-])cn1 (centres undefined),3%,-3%,1%,8,0%
Cc1ccc(O)c(C(=O)c2cnc3c(c2)c(-c2ccc(F)cc2)c(C#N)c(=O)n3C)c1,-1%,18µM*,-8%,-28,21µM*
CC(NC(=O)CN(C)Cc1nc2ccccc2c(=O)[nH]1)c1ccccc1 (centres undefined),8%,-5%,6%,21,3%
Cc1ccc(C)c(NC(=O)C2CCN(C(=O)c3cccs3)CC2)c1,8%,-1%,20%,-12,-21%
CC1=C(C(=O)N(C(C)C)C(C)C)CC(CC(=O)NCC2CCCCC2)C(=O)N1Cc1ccc(F)cc1 (centres undefined),-9%,16µM*,-11%,u,18µM*
CC(C)NC(=S)N/N=C/c1ccc(C(C)(C)C)cc1,u,13µM*,u,-68*,10µM*
Cc1ccn2c(Nc3ccccc3)c(-c3c[nH]c4ccccc34)nc2c1,x,16µM*,x,x,u
O=C(c1cc(-c2ccc(Br)cc2)n[nH]1)N1CCN(S(=O)(=O)c2ccc(Br)cc2)CC1,x,15µM*,x,x,16µM*
COc1ccc(CNC(=O)c2cc(-c3ccc(OC)c(OC)c3)nc3n[nH]c(-c4ccc(C)cc4)c23)cc1,x,5.8µM*,x,x,5.2µM*
Cc1ccc(S(=O)(=O)N(CC(=O)N2CCCC2)C2CCCCC2)cc1,2%,-29%,0%,-19,u
NC(=O)CC(NC(=O)c1ccccc1)c1ccc(N2CCN(c3ccccc3)CC2)c([N+](=O)[O-])c1 (centres undefined),-10%,21µM*,-7%,-10,13µM*
c1ccc(Cn2nnc3c(Nc4ccc5c(c4)OCO5)nc(C4CC4)nc32)cc1,u,u,u,-13,u
CCCOc1ccc(-c2nnn(CC(=O)c3ccc4c(c3)OCCO4)n2)cc1,0%,-7%,2%,1,-16%
COc1ccc(OC)c(-c2csc(NC(=O)Cc3ccccc3)n2)c1,u,u,u,-10,u
O=C(C(=O)N(Cc1ccccc1)Cc1ccccc1)c1c(-c2ccccc2)[nH]c2ccccc12,u,10µM*,u,u,21µM*
CC(C)NC(=O)N1CCCC2(CCN(C(=O)c3csnn3)CC2)C1,x,15%,x,x,-3%
Cc1ccc(-c2ccc(C(=O)Nc3ccccc3)o2)c2ccccc12,-12%,u,-6%,-10,u
COc1cc(C2C(=O)N(C3CCC(C)CC3)CC(=O)N2CCc2ccc(Cl)cc2)ccc1OC(C)C (centres undefined),x,-16%,x,x,-1%
Cc1cc(C)n(-c2nc(NCC(C)O)c3c4c(sc3n2)CCCC4)n1 (centres undefined),-7%,u,-8%,-17,18µM*
